Data taken from PubChem BioAssay (Tox21).
Unmarked numbers belong to inactive results. Records with an inconclusive call do not appear. A call without a number means that no potency is given here. Active and inactive are the calls of the source. Unless noted, calls come from the whole dose curve; as a rule, active = well fitted curve in the direction sought with a large enough effect in the repeat runs; inconclusive = weak or mixed curves; inactive = no such curve, though single readings can be large; an effect the other way counts as inactive or inconclusive.

Experiments:
[1] = A CellTox Green Cytotoxicity Assay to monitor cytotoxicity in HepG2 cells - 8 hour (AID 1224890); note: nearly all actives have a fitted effect of over 45% in size
In short: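 HepG2, 600 cells/well premixed w/ CellTox Green; 5 h settle, 37 C/5% CO2; pintool cpd add (DMSO); 37 C, 40 h; fluorescence read at 0, 8, 16, 24, 32, 40 h.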

[2] = qHTS assay to identify small molecule antagonists of the estrogen receptor alpha (ER-alpha) signaling pathway using the BG1 cell line in the presence of 0.1 nM 17-beta-estradiol - cell viability counter screen (AID 1259241); note: nearly all actives have a fitted effect of over 40% in size
In short: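 VM7Luc4E2 cells (endogenous ER-alpha, 4×ERE-luciferase), hormone-starved 5 days in charcoal-stripped FBS, were treated with compounds plus 0.1 nM 17beta-estradiol for 22 hr at 37C; viability read in same wells as CellTiter-Fluor live-cell protease fluorescence.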

[3] = target: Estrogen receptor (Homo sapiens) (UniProt P03372); assay: qHTS assay to identify small molecule antagonists of the estrogen receptor alpha (ER-alpha) signaling pathway using the BG1 cell line in the presence of 0.1 nM 17-beta-estradiol (AID 1259244); note: nearly all actives have a fitted effect of over 50% in size
Chain of Estrogen receptor (Homo sapiens) (P03372 whole entry, looked up): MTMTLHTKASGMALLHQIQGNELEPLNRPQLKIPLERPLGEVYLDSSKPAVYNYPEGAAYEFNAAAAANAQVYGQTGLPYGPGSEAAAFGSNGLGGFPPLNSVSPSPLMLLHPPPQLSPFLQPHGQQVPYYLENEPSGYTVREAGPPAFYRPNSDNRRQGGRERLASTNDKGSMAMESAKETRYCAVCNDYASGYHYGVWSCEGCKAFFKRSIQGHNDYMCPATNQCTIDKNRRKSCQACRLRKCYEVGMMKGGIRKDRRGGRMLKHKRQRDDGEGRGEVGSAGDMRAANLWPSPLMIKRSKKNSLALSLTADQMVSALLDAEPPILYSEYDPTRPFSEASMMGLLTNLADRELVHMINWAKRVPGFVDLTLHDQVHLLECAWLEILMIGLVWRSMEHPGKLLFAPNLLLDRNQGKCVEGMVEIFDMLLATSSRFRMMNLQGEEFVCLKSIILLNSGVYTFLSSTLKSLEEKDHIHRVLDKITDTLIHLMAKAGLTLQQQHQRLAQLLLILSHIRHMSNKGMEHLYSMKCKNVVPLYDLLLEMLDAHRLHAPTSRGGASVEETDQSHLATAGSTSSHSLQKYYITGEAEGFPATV
In short: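 Luminescence after ONE-Glo (30 min, room temperature) measured ERE-luciferase activity in VM7Luc4E2 cells treated 22 h with compound and 0.1 nM final 17beta-estradiol as stimulator.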

[4] = qHTS assay to identify small molecule phospholipidosis (PLD) inducers (AID 1259344; active = well fitted curve in the direction sought with a large enough effect; an effect the other way counts as inactive or inconclusive; note: potency is the fitted concentration of half-maximal effect)
In short: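 Image-based: LipidTOX Red pit count/intensity per well and per cell; HepG2, 24 h compound at 37 C, PFA fixation, Hoechst counterstain.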

[5] = qHTS assay to identify small molecule HDAC inhibitors (AID 1259364);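 note: wild-type HCT-116 cells with endogenous class I/II HDAC activity; top concentration of the series differs between compounds; nearly all actives have a fitted effect of over 45% in size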
In short: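 HCT-116 (wild type), 1,500 cells/well, overnight; compound 2 hr 37C 5% CO2; HDAC-Glo I/II reagent 30 min RT; luminescence readout.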

[6] = qHTS assay to identify small molecule HDAC inhibitors - cell viability counter screen (AID 1259365); note: series mostly up to about 92 µM; nearly all actives have a fitted effect of over 50% in size
In short: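 Wild-type HCT-116 cells were seeded at 1,500 per well, incubated overnight at 37 C, then exposed to compounds in DMSO for 2hr. Viability was read by CellTiter-Glo luminescence after 30min at room temperature.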

[7] = qHTS assay to identify small molecule agonists of the sonic hedgehog signaling (Shh) pathway - cell viability counter screen (AID 1259366); note: nearly all actives have a fitted effect of over 50% in size
In short: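 NIH/3T3-derived 3T3 Gli1-Luc cells (stable Gli1-responsive firefly luciferase reporter) were seeded, rested 4 hr at 37 C/5% CO2, then exposed to compounds in DMSO for 24 hr; viability was read by CellTiter-Fluor fluorescence in the same wells.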

[8] = qHTS assay to identify small molecule antagonists of the sonic hedgehog signaling (Shh) pathway - cell viability counter screen (AID 1259367); note: nearly all actives have a fitted effect of over 55% in size
In short: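 Tox21 library chemicals were tested on a Gli1-Luc NIH/3T3 clone (2,000 cells/well) stimulated by conditioned medium; viability was quantified as fluorescence from CellTiter-Fluor reagent added at 23 hr.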

[9] = qHTS assay to identify small molecule agonists of the sonic hedgehog signaling (Shh) pathway (AID 1259368; calls by dose curve; note: series mostly up to about 92 µM; nearly all actives have a fitted effect of over 15% in size)
In short: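 Read-out: firefly luciferase luminescence from a Gli1 response element reporter stably integrated in NIH/3T3-derived 3T3Gli1-Luc cells, measured 30 min at room temperature after reagent addition. Compound exposure lasted 24 hr at 37 C, 5% CO2.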

[10] = target: Estrogen receptor beta (Homo sapiens) (UniProt Q92731); assay: qHTS assay to identify small molecule agonists of the estrogen receptor beta (ER-beta) signaling pathway (AID 1259377; active = well fitted activation curve with a large enough effect in the signal ratio in the repeat runs, not every such curve was filed as active; the % refers to the signal ratio)
Chain of Estrogen receptor beta (Homo sapiens) (Q92731 whole entry, looked up): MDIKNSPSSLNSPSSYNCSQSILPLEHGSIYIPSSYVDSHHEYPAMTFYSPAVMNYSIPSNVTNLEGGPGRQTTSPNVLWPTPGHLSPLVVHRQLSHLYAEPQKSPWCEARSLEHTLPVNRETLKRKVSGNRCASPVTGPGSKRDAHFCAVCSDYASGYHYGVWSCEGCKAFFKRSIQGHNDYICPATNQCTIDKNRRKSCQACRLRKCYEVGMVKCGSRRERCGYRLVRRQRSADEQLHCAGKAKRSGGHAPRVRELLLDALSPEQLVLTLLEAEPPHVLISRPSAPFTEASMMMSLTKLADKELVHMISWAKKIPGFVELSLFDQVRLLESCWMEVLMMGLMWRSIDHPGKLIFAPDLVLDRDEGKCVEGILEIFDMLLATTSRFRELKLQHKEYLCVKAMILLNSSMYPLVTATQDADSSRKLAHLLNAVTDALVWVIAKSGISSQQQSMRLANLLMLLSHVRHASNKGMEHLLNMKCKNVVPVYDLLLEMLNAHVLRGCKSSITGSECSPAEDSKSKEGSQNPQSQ
In short: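 ER-beta-UAS-bla HEK293T (GripTite) cells carrying a UAS-driven beta-lactamase reporter, in medium with 2% charcoal-stripped FBS, were exposed to compounds for 16 hr at 37C; LiveBLAzer B/G FRET substrate was then added and fluorescence read after 2 hours at room temperature.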

[11] = target: Estrogen receptor beta (Homo sapiens) (UniProt Q92731); assay: qHTS assay to identify small molecule antagonists of the estrogen receptor beta (ER-beta) signaling pathway (AID 1259378; active = well fitted inhibition curve with a large enough effect in the signal ratio in the repeat runs, not every such curve was filed as active; the % refers to the signal ratio; note: potency is the fitted concentration of half-maximal effect)
In short: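 ER-beta-UAS-bla HEK293T cells in 2% charcoal-stripped FBS medium treated with compound plus 1nM final 17-beta-estradiol for 16 hr at 37C. Beta-lactamase reporter read by FRET substrate fluorescence after 2 hours at room temperature.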

[12] = qHTS assay to identify small molecule agonists of the androgen receptor (AR) signaling pathway in the presence of an antagonist - cell viability counter screen (AID 1259379);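 note: MDA-kb2 human breast cancer cells carrying an MMTV luciferase reporter; series mostly up to about 92 µM; nearly all actives have a fitted effect of over 25% in size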
In short: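 Viability counter screen: CellTiter-Fluor fluorescence, measured in the same wells as the luciferase read-out. MDA-kb2 cells, 3,000/well, with nilutamide at 3.0uM final and compounds at 15 concentrations, 16 hr at 37C, 0% CO2.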

[13] = qHTS assay to identify small molecule agonists of the estrogen receptor beta (ER-beta) signaling pathway - cell viability counter screen (AID 1259380); note: nearly all actives have a fitted effect of over 30% in size; note: potency is the fitted concentration of half-maximal effect
In short: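 Luminescence read-out (CellTiter-Glo, 30 min, room temp) taken in the same wells as the beta-lactamase reporter assay; ER-beta-UAS-bla HEK293T cells exposed to DMSO-dissolved compounds for 16 hr at 37C in 2% charcoal-stripped FBS medium.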

[14] = qHTS assay to identify small molecule antagonists of the estrogen receptor beta (ER-beta) signaling pathway - cell viability counter screen (AID 1259382); note: nearly all actives have a fitted effect of over 55% in size; note: potency is the fitted concentration of half-maximal effect
In short: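 Luminescent ATP read-out (CellTiter-Glo, 30 min, RT) taken in the same wells as the bla reporter assay. HEK293T ER-beta-UAS-bla cells in 2% charcoal-stripped FBS were exposed to compounds with 1nM E2 for 16 hr at 37C.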

[15] = qHTS assay to identify small molecule agonists or antagonists of the thyroid stimulating hormone receptor (TSHR) signaling pathway - wild type cell line counter screen (AID 1259384; calls by dose curve)
In short: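 Wild-type Hek293 cells, 800/well, 18 h at 37C, then compound with Ro20-1724 for 30 min RT. cAMP by HTRF (cAMP-d2/anti-cAMP cryptate), 1 h RT, fluorescence read. 15 concentrations, triplicates.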

[16] = qHTS assay to identify small molecule antagonists of the sonic hedgehog signaling (Shh) pathway (AID 1259369; calls by dose curve; note: nearly all actives have a fitted effect of over 45% in size)
In short: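 Luminescence readout: firefly Luc under Gli1 response element in 3T3Gli1-Luc cells (NIH/3T3 clone). Antagonist mode, stimulation by conditioned medium; compound exposure 24hr at 37 C, 5% CO2.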

[17] = qHTS assay to identify small molecule antagonists of the androgen receptor (AR) signaling pathway using the MDA cell line in the presence of 0.5 nM R1881 - cell viability counter screen (AID 1259242); note: nearly all actives have a fitted effect of over 45% in size
In short: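 Live-cell protease fluorescence, CellTiter-Fluor, 30 min at 37C. Cells: MDA-kb2, 3,000/well, preincubated 5 hr. Compounds plus 0.5 nM R1881 final, 16 hr, 37C, 0% CO2.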

[18] = target: Androgen receptor (Homo sapiens) (UniProt P10275); assay: qHTS assay to identify small molecule antagonists of the androgen receptor (AR) signaling pathway using the MDA cell line in the presence of 0.5 nM R1881 (AID 1259243); note: nearly all actives have a fitted effect of over 50% in size
Chain of Androgen receptor (Homo sapiens) (P10275 whole entry, looked up): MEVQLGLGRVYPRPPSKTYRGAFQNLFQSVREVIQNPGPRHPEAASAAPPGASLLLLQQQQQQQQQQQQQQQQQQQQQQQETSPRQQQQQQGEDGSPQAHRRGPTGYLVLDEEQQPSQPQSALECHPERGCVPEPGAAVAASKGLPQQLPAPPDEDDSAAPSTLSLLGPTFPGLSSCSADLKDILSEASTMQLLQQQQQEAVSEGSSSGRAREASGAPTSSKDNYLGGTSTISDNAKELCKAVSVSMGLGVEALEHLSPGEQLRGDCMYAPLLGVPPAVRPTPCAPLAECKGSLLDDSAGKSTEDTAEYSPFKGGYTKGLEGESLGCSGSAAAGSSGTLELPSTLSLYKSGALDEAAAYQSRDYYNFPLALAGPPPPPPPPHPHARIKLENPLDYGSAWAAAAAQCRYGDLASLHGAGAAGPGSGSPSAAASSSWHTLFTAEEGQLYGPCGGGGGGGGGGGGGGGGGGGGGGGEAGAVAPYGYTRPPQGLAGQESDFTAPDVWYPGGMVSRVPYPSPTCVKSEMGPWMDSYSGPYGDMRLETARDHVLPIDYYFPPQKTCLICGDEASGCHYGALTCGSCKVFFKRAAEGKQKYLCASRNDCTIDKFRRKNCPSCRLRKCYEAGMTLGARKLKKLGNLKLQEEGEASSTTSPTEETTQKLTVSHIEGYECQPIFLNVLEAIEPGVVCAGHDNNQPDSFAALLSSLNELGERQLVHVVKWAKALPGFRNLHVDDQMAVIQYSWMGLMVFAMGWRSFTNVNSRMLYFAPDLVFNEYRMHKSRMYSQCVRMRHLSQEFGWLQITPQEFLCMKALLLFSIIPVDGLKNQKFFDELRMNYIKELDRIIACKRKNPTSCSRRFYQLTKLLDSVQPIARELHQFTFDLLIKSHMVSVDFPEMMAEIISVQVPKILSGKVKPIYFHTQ
In short: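 MDA-kb2, MMTV-luc (AR/GR elements); 3,000 cells/well; cpd + 0.5 nM R1881 final; 16 hr 37C, 0% CO2; ONE-Glo 30 min RT; luminescence.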

[19] = target: Androgen receptor (Homo sapiens) (UniProt P10275); assay: qHTS assay to identify small molecule agonists of the androgen receptor (AR) signaling pathway in the presence of an antagonist (AID 1259381; calls by dose curve; note: nearly all actives have a fitted effect of over 15% in size)
In short: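 Luciferase read-out (ONE-Glo, 30min room temperature) in MDA-kb2 MMTV-reporter cells; agonist mode run in presence of AR antagonist nilutamide, 3.0uM final. Compounds tested as 15-point series, 16hr exposure at 37C, 0% CO2.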

[20] = target: Estrogen receptor (Homo sapiens) (UniProt P03372); assay: qHTS assay to identify small molecule agonists of the estrogen receptor alpha (ER-alpha) signaling pathway in the presence of an antagonist (AID 1259383; calls by dose curve; note: top concentration of the series differs between compounds; nearly all actives have a fitted effect of over 15% in size)
In short: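 Luciferase luminescence (ONE-Glo, 30min at room temperature) measured in VM7Luc4E2 cells after 22hr compound exposure at 15 concentrations, with 10.0nM ICI-182,780 final present; cells express endogenous ER-alpha and carry four EREs upstream of luciferase.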

Compound	Potency [1]	Potency [2]	Potency [3]	Potency [4]	Potency [5]	outcome [6]	Potency [7]	Potency [8]	Potency [9]	Potency [10]	Potency [11]	Potency [12]	Potency [13]	Potency [14]	outcome [15]	Potency [16]	Potency [17]	Potency [18]	Potency [19]	Potency [20]
NC(=O)c1cc[n+](CC2=C(C(=O)[O-])N3C(=O)[C@@H](NC(=O)Cc4cccs4)[C@H]3SC2)cc1	inactive	inactive	inactive	inactive	inactive	inactive	inactive	inactive	inactive	inactive	inactive	inactive	inactive	inactive	inactive					
O=C(Cl)c1ccc(F)c(Cl)c1	inactive	inactive	inactive		inactive	inactive	inactive	inactive	inactive			inactive	inactive	inactive	inactive	inactive				
O=C(O)c1ccccc1[N+](=O)[O-]	inactive	inactive			inactive		inactive	inactive	inactive	inactive	inactive		inactive	inactive	inactive	inactive	inactive			
O=C(c1ccc(Cl)cc1)c1ccc(Cl)cc1	inactive	inactive	inactive		inactive		inactive	inactive	inactive	inactive	inactive	inactive	inactive	inactive	inactive	inactive		inactive	inactive	inactive
C[C@]12CCC(=O)C=C1[C@@H]1C[C@@H]1[C@H]1[C@@H]3[C@@H]4C[C@@H]4[C@@]4(CCC(=O)O4)[C@@]3(C)CC[C@@H]12	inactive	inactive		11.2 µM (active)	inactive	inactive	inactive	inactive	inactive			inactive		inactive						
CC(=O)Nc1ccccc1O	inactive	inactive			inactive		inactive	inactive	inactive	inactive	inactive	inactive	inactive	inactive	inactive	inactive				
Cc1c(Cl)cccc1[N+](=O)[O-]	inactive	inactive			inactive	inactive	inactive	inactive	inactive	inactive	inactive	inactive	inactive	inactive		inactive				
CC(C)(Cc1c[nH]c2ccccc12)NCC(O)COc1ccccc1C#N (stereo not given)	inactive	inactive			inactive	inactive		inactive	inactive	inactive		inactive	29.8 µM (active)	26.6 µM (active)	inactive		inactive			
[O-][n+]1ccc(Cl)cc1	inactive	inactive			inactive		inactive	inactive	inactive			inactive		inactive		inactive	inactive			
CCCCCCCCC(=O)OCC(C)OC(=O)CCCCCCCC (stereo not given)	inactive	inactive			inactive	inactive	inactive	inactive	inactive	inactive	inactive	inactive	inactive	inactive	inactive	inactive				
CC(=O)c1ccc(Cl)c(Cl)c1Cl	inactive	inactive			inactive		inactive	inactive	inactive	inactive	inactive	inactive	inactive	inactive	inactive	inactive	inactive			inactive
CC1=C(C)C(=O)C(CCCCC#CCCCC#CCO)=C(C)C1=O	inactive	inactive		inactive	inactive	inactive	inactive	inactive	inactive		21.1 µM (active)		18.8 µM (active)	26.6 µM (active)	inactive	inactive				inactive
Cc1nc2sccn2c(=O)c1CCN1CCC(=C(c2ccc(F)cc2)c2ccc(F)cc2)CC1	inactive	inactive			inactive		inactive	inactive	inactive	inactive			13.3 µM (active)		inactive		inactive			inactive
CCOC(OCC)OCC	inactive	inactive			inactive		inactive	inactive	inactive	inactive	inactive	inactive	inactive	inactive	inactive	inactive	inactive			inactive
